Laboratory results as given in PubChem BioAssay (Tox21).
Values without a mark were called inactive. Inconclusive results are not listed. A call without a number means that no potency is given here. Activity calls are given as the source filed them. Unless noted, the call rests on the fitted dose curve; in most records, active means well fitted curve in the direction sought with a large enough effect in the repeat runs; inconclusive means weak or mixed curves; inactive means no such curve, though single readings can be large; an effect the other way counts as inactive or inconclusive.

Columns and labels:
[1] = target: Luciferin 4-monooxygenase (Photinus pyralis) (UniProt P08659); assay: qHTS assay to identify small molecule inhibitors of firefly luciferase (AID 1224835); further: nearly all actives have a fitted effect of over 25% in size; further: potency means the concentration at half of the fitted maximal effect
Sequence of Luciferin 4-monooxygenase (Photinus pyralis) (P08659 whole entry, looked up): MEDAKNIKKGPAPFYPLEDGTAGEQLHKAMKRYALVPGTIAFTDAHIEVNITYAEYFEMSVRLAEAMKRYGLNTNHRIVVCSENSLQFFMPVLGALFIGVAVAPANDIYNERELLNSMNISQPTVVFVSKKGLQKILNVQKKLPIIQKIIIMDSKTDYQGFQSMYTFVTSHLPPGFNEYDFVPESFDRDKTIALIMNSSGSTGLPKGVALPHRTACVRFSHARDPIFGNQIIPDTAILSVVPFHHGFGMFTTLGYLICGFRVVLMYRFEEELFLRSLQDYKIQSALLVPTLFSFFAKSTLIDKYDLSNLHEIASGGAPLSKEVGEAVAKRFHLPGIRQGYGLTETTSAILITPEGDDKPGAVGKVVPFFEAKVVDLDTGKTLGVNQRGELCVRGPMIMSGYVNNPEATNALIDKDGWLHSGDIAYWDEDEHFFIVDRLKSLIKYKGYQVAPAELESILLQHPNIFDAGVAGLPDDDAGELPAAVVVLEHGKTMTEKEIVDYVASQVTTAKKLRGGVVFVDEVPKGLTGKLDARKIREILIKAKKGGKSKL
Procedure, shortened: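 Biochemical qHTS: compounds run as interplate titrations against purified firefly enzyme, with D-luciferin and ATP each at its KM concentration. Light output recorded by CCD imaging.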

[2] = target: Nuclear receptor subfamily 1 group I member 3 (Homo sapiens) (UniProt Q14994); assay: qHTS assay to identify small molecule antagonists of the constitutive androstane receptor (CAR) signaling pathway (AID 1224838); further: nearly all actives have a fitted effect of over 40% in size; further: potency means the concentration at half of the fitted maximal effect
Sequence of Nuclear receptor subfamily 1 group I member 3 (Homo sapiens) (Q14994 whole entry, looked up): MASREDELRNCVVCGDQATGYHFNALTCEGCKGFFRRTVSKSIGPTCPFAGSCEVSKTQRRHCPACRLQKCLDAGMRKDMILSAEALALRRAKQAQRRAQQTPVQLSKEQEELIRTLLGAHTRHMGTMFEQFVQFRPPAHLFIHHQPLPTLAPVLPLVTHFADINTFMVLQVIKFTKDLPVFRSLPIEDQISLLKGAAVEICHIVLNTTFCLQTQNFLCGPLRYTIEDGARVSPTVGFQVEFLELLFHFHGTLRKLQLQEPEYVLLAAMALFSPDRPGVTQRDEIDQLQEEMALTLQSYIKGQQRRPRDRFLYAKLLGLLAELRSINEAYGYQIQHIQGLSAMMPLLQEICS
Procedure, shortened: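 Inhibition of CITCO-driven (50 nM final) CYP2B6 reporter expression is measured in HepG2 cells stably carrying hCAR. Fifteen compound concentrations are applied for 24 h at 37 C, followed by luciferase luminescence.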

[3] = target: Nuclear receptor subfamily 1 group I member 3 (Homo sapiens) (UniProt Q14994); assay: qHTS assay to identify small molecule agonists of the constitutive androstane receptor (CAR) signaling pathway (AID 1224839); further: nearly all actives have a fitted effect of over 15% in size; further: potency means the concentration at half of the fitted maximal effect
Procedure, shortened: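 Compounds tested at 15 concentrations on HepG2 cells stably harbouring hCAR and CYP2B6-2.2kb reporter constructs, co-treated with PK11195 (0.75 uM final), 24 h at 37 C; luminescent reporter signal quantified.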

[4] = qHTS assay to identify small molecule antagonists of the estrogen related receptor signaling pathway with the pleiotropic PPARgamma coactivator (PGC) from Tox21 10K library (AID 1224841; call rule not given here; further: actives are mostly falling curves and most rising ones were filed inactive; nearly all actives have a fitted effect of over 50% in size; further: potency means the concentration at half of the fitted maximal effect)
Procedure, shortened: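 One-Glo luminescence, measured after half an hour at room temperature, quantified reporter output of PGC/ERR cells. These had been plated at 2,000 per well, incubated 6 h, dosed with compounds in DMSO, then kept 18 h at 37 C.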

[5] = qHTS assay to identify small molecule agonists of the hypoxia (HIF-1) signaling pathway - cell viability counter screen (AID 1224844; calls by dose curve; further: nearly all actives have a fitted effect of over 50% in size)
Procedure, shortened: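 In this counter screen, HRE-bla ME-180 cell viability after 17 hrs of compound exposure at 37C was read by CellTiter-Glo luminescence, multiplexed with the beta-lactamase reporter measurement.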

[6] = qHTS assay to identify small molecule agonists of H2AX (AID 1224845; active means well fitted activation curve with a large enough effect in the signal ratio in the repeat runs, not every such curve was filed as active; the % refers to the signal ratio; further: potency means the concentration at half of the fitted maximal effect)
Procedure, shortened: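 Wild-type CHO-K1 cells, plated overnight, exposed 3hr at 37C to 15 concentrations (0.76% DMSO final). Lysed, then HTRF anti-pH2AX (S139) cryptate and anti-H2AX-d2 antibodies, 24 hr room temperature; 665/620 nm emission read.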

[7] = qHTS assay to identify small molecule agonists of H2AX - cell viability counter screen (AID 1224847; calls by dose curve; further: nearly all actives have a fitted effect of over 30% in size; further: potency means the concentration at half of the fitted maximal effect)
Procedure, shortened: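 Compounds tested at 15 concentrations were incubated 3 hr at 37C with wild-type CHO-K1 cells; cellular ATP-based luminescence (CellTiter-Glo) indicated viability.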

[8] = qHTS assay to identify small molecule antagonists of the estrogen related receptor (ERR) signaling pathway from Tox21 library (AID 1224848); further: nearly all actives have a fitted effect of over 50% in size; further: potency means the concentration at half of the fitted maximal effect
Procedure, shortened: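 Quantitative high-throughput format: ERR reporter cells (2,000/well) pre-incubated 6 h, treated 18 h at 37 C with compounds in DMSO alongside positive and negative controls, then read by ONE-Glo luminescence.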

[9] = qHTS assay to identify small molecule agonists of the estrogen related receptor (ERR) signaling pathway from Tox21 library (AID 1224849; calls by dose curve; further: nearly all actives have a fitted effect of over 15% in size); conditions: ERR reporter cell line, ONE-Glo luciferase, 18 h; at 92.4 µM (top of the series) unless noted
Procedure, shortened: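 Luciferase activity in ERR pathway reporter cells served as the agonist readout; exposure lasted 18 h at 37 C, with ONE-Glo detection after 30 min at room temperature.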

[10] = qHTS RealTime-Glo MT Cell Viability Assay in HEK293 cells - 32 hour (AID 1224868); further: nearly all actives have a fitted effect of over 50% in size; further: potency means the concentration at half of the fitted maximal effect
Procedure, shortened: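 Luminescence generated by NanoLuc from substrate produced by living HEK293 cells served as the viability signal. Each value reflects the reading at its stated time point during continuous 40 h compound exposure at 37 C.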

[11] = A CellTox Green Cytotoxicity Assay to monitor cytotoxicity in HEK293 cells - 0 hour (AID 1224869); further: nearly all actives have a fitted effect of over 50% in size
Procedure, shortened: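 Real-time, in one plate: 600 HEK293 cells/well with dead-cell DNA dye, pinned compound after 5 h, 37 C incubation over 40 h; viable cells give no appreciable fluorescence.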

[12] = qHTS RealTime-Glo MT Cell Viability Assay in HepG2 cells - 40 hour (AID 1224870); further: nearly all actives have a fitted effect of over 50% in size
Procedure, shortened: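 HepG2 cells (600/well) mixed with RealTime-Glo MT reagent, settled 5 h at 37 C/5% CO2 before compound addition. Nonlytic NanoLuc luminescence from viable-cell prosubstrate reduction read repeatedly during 40 h treatment at 37 C.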

[13] = qHTS assay to identify small molecule antagonists of the estrogen related receptor signaling pathway with the pleiotropic PPARgamma coactivator (PGC) from Tox21 10K library - cell viability counter screen (AID 1224840; active means well fitted cell-killing curve with a large enough effect in the repeat runs, not every such curve was filed as active; further: nearly all actives have a fitted effect of over 40% in size; further: potency means the concentration at half of the fitted maximal effect)
Procedure, shortened: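 Readout: fluorescence intensity from CellTiter-Fluor after 30 min at 37 C/5% CO2. Preceded by 17.5 h treatment of PGC/ERR cells with DMSO-dissolved compounds, added 6 h post-seeding.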

[14] = target: Thyrotropin receptor (Homo sapiens) (UniProt P16473); assay: qHTS assay to identify small molecule agonists of the thyroid stimulating hormone receptor (TSHR) signaling pathway (AID 1224843; calls by dose curve; further: nearly all actives have a fitted effect of over 45% in size; further: potency means the concentration at half of the fitted maximal effect)
Sequence of Thyrotropin receptor (Homo sapiens) (P16473 whole entry, looked up): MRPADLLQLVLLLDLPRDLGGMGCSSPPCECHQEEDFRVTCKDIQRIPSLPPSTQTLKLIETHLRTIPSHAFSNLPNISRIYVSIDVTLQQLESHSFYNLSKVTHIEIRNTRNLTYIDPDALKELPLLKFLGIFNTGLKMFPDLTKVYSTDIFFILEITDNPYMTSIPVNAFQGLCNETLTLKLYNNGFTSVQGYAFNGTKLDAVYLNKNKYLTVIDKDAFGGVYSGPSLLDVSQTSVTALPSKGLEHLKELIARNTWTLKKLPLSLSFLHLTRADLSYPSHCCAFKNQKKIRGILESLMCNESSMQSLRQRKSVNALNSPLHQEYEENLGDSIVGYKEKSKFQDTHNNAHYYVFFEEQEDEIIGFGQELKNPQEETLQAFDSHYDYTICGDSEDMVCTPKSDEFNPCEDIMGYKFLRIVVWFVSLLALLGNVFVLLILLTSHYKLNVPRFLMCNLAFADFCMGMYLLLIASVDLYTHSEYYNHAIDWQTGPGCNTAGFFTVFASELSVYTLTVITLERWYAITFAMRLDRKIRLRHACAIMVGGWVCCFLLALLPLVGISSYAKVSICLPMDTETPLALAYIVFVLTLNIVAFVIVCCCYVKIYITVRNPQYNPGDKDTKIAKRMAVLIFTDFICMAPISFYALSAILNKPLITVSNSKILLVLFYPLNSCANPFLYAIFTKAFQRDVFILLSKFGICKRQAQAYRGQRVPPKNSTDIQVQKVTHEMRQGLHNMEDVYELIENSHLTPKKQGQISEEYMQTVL
Procedure, shortened: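 Agonist-mode screen: TSHR HEK293 cells received test chemicals for half an hour at room temperature, then HTRF cAMP detection reagents for one hour prior to fluorescence measurement. Each chemical ran as a 15-concentration series, triplicated.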

[15] = qHTS assay to identify small molecule agonists of the constitutive androstane receptor (CAR) signaling pathway - cell viability counter screen (AID 1224836); further: nearly all actives have a fitted effect of over 45% in size
Procedure, shortened: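 23 h treatment, 37 C, 5% CO2. Cell line: HepG2 stably expressing hCAR with a CYP2B6-2.2kb construct. Co-treatment: PK11195, 0.75 uM final. Read-out: CellTiter-Fluor fluorescence intensity.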

[16] = qHTS assay to identify small molecule agonists of the hypoxia (HIF-1) signaling pathway (AID 1224846; active means well fitted activation curve with a large enough effect in the signal ratio in the repeat runs, not every such curve was filed as active; the % refers to the signal ratio)
Procedure, shortened: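 ME-180 HRE-bla reporter cells; compounds in DMSO, 17 h at 37C; read-out beta-lactamase via CCF4-AM FRET.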

[17] = qHTS assay to identify small molecule agonists of the estrogen related receptor signaling pathway with the pleiotropic PPARgamma coactivator (PGC) from Tox21 10K library (AID 1224842); further: nearly all actives have a fitted effect of over 15% in size
Procedure, shortened: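 PGC/ERR reporter cell line, 2,000 cells per well, incubated 6 h at 37 C before 23 nL compound in DMSO was added. After 18 h at 37 C, One-Glo luminescence read following 30 min at room temperature.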

[18] = qHTS RealTime-Glo MT Cell Viability Assay in HepG2 cells - 24 hour (AID 1224867); further: nearly all actives have a fitted effect of over 50% in size
Procedure, shortened: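 Tox21 10K library screened in qHTS format on HepG2 cells carrying RealTime-Glo reagents. Compounds were added after a 5 h preincubation, and the luminescent signal from continuous culture was measured repeatedly during 40 h treatment.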

[19] = qHTS assay to identify small molecule antagonists of the constitutive androstane receptor (CAR) signaling pathway - cell viability counter screen (AID 1224837); further: nearly all actives have a fitted effect of over 45% in size; further: potency means the concentration at half of the fitted maximal effect
Procedure, shortened: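 CITCO at 50 nM final was added alongside compounds (15 concentrations) to double-stable hCAR/CYP2B6-2.2kb HepG2 cells. Following 23 hr at 37 C, cell viability was quantified by CellTiter-Fluor fluorescence intensity.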

Row | Compound | Potency [1] | Potency [2] | Potency [3] | Potency [4] | Potency [5] | Potency [6] | Potency [7] | Potency [8] | activity change, positive = activation [9] | Potency [10] | Potency [11] | Potency [12] | Potency [13] | Potency [14] | Potency [15] | Potency [16] | Potency [17] | Potency [18] | Potency [19]
1 | CN1CCc2cc3c(cc2C1O)OCO3 (stereo not given) | inactive | inactive | inactive | inactive | inactive | inactive | inactive | inactive | 0.659% | inactive | inactive | inactive |  |  |  |  |  |  | 
2 | O.O.O.O=C([O-])[C@H]([O-])[C@@H]([O-])C(=O)[O-].O=C([O-])[C@H]([O-])[C@@H]([O-])C(=O)[O-].[K+].[K+].[Sb+3].[Sb+3] | inactive |  |  |  |  | 114 µM (active) | inactive |  |  |  | inactive | inactive | 19.4 µM (active) |  |  |  |  |  | 
3 | S=C=NCCc1ccccc1 | 40 µM (active) | inactive | 9.71 µM (active) |  | inactive |  |  |  |  | 49.1 µM (active) | inactive |  | inactive | inactive |  |  |  |  | 
4 | Cc1cc(C2CC2)nc(Nc2ccccc2)n1 | 39.9 µM (active) | inactive | 54.5 µM (active) | inactive | inactive |  |  | inactive | 13.7% (active) | 24.5 µM (active) | inactive | inactive |  |  | inactive | inactive |  |  | 
5 | Cc1cnc2c(C(=O)O)c(Cl)ccc2c1 | inactive |  |  | inactive | inactive | inactive | inactive | inactive | -0.863% | inactive | inactive | inactive |  |  | inactive |  | inactive | inactive | 
6 | COc1ccc(Cc2nccc3cc(OC)c(OC)cc23)cc1OC |  | inactive | 15 µM (active) |  | inactive | inactive | inactive |  |  | 5.35 µM (active) | inactive | inactive |  | 9.44 µM (active) | inactive |  |  |  | inactive
7 | COP(=S)(OC)Oc1ccc([N+](=O)[O-])c(C)c1 |  | inactive |  |  | inactive | inactive | inactive |  | -19.2% | inactive | inactive | inactive |  | inactive | inactive |  |  | inactive | inactive
8 | CCCCn1cc[n+](C)c1 (tested in a mixture with another compound) |  |  |  |  | inactive | inactive | inactive |  |  | inactive | inactive | inactive | inactive |  | inactive |  |  | inactive | inactive
9 | CCCCCCCc1ccc(O)cc1 |  | inactive |  |  |  |  | 50.5 µM (active) |  |  | 19.5 µM (active) | inactive | inactive | inactive | inactive | inactive |  |  |  | 
10 | N#CCCl | inactive | inactive | inactive |  | inactive | inactive |  |  |  |  | inactive | inactive | inactive | inactive | inactive | inactive |  | inactive | 
11 | CC#C[C@]1(O)CC[C@H]2[C@@H]3C[C@H](C)C4=CC(=O)CC[C@]4(C)[C@H]3CC[C@@]21C | inactive |  | inactive |  | inactive |  | inactive |  |  |  |  | inactive | inactive | inactive | inactive | inactive |  |  | 
12 | CC(C)c1c(CN(C)C(C)Cc2ccccc2)n(C)n(-c2ccccc2)c1=O (stereo not given) | inactive | inactive | 13.3 µM (active) |  |  | inactive | inactive |  |  |  | inactive | inactive |  |  |  | inactive |  | inactive | 
13 | N#Cc1c2ccccc2cc2ccccc12 | inactive |  | inactive | inactive | inactive | inactive |  | inactive | 3.94% |  | inactive | inactive |  | inactive |  |  | inactive | inactive | 
14 | CC(=O)O.CC(=O)O.CC(=O)O.CC(=O)O.CC(=O)O.CC(=O)O.CC(=O)O.O.O.[Cr].[Cr].[Cr] |  |  |  |  | inactive | inactive | inactive |  |  | inactive | inactive | inactive | inactive |  | inactive | inactive |  | inactive | inactive
15 | CC(=O)[O][Sn]([c]1ccccc1)([c]1ccccc1)[c]1ccccc1 | 2.24 µM (active) | 0.0545 µM (active) | inactive | 0.545 µM (active) |  | 0.101 µM (active) | 0.142 µM (active) | 0.077 µM (active) | -74% |  | inactive |  | 0.172 µM (active) |  |  |  |  |  | 0.154 µM (active)
16 | Nc1ccccc1-c1ccccc1 |  | inactive | inactive |  |  | inactive | inactive | 27.1 µM (active) | -40.4% |  | inactive | inactive |  | inactive | inactive | inactive | inactive |  | inactive
17 | O=S1(=O)OCC2C(CO1)C1(Cl)C(Cl)=C(Cl)C2(Cl)C1(Cl)Cl (stereo not given) | 39.9 µM (active) |  | 17.2 µM (active) |  |  | inactive | inactive |  |  |  | inactive | inactive | inactive | 17.2 µM (active) |  | inactive |  |  | 
18 | COC(=O)c1cc(Oc2ccc(Cl)cc2Cl)ccc1[N+](=O)[O-] | inactive | inactive |  |  | inactive | inactive |  |  |  |  | inactive | inactive | inactive | inactive | inactive |  |  | inactive | 
19 | BrCC(Br)(Br)Br |  | inactive | inactive | inactive |  | inactive | inactive | inactive | 15.6% | 45.3 µM (active) | inactive | inactive | inactive |  | inactive | inactive | inactive | inactive | inactive
20 | COC(=O)N(OC)c1ccccc1COc1ccn(-c2ccc(Cl)cc2)n1 |  | inactive | 24.3 µM (active) | 0.486 µM (active) | inactive | inactive | 1.27 µM (active) | 0.137 µM (active) | -52.1% | 21.9 µM (active) | inactive | inactive | inactive | inactive |  |  | inactive | inactive | inactive
